# Source: PubChem BioAssay
# This is a sample that favours compounds with a hit; in the whole collection about 9.2% have one here.
# HttQ103 aggreg: qHTS Multiplex Assay to Identify Dual Action Probes in a Cell Model of Huntington: Aggregate Formation (GFP); PC12 HttQ103-GFP aggregates, Acumen cytometry, 40 h; Potency, µM (titrated, usually from 46.1 µM), inactives show at the top dose activity change, negative = inhibition, actives largely listed as inhibitors; actives 1.1% (n = 220,000); active means well fitted curve in the direction sought with a large enough effect; inconclusive means small, poorly fitted or top-dose-only effect, or another doubt; inactive means no such curve, though single readings can be large; an effect the other way counts as inactive or inconclusive; further: on the % scale 0 is the no-effect control and ±100 the full control effect; nearly all actives have a fitted effect of over 60% in size
#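 PC12 cells stably carrying ecdysone-inducible HTT exon 1 Q103–GFP were induced with tebufenozide (100 nM final) and treated with library compounds in titration. GFP aggregates in lysates were counted by laser scanning cytometry.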
# HPGD inh: qHTS Assay for Inhibitors of HPGD (15-Hydroxyprostaglandin Dehydrogenase) | purified HPGD, NADH fluorescence kinetic, PGE2 substrate | actives 4.3% (n = 150,000) | Potency, µM, for the others: top-dose activity change, negative = inhibition, usual class: inhibitors | AID 894, 2007; further: on the % scale 0 is the no-effect control and ±100 the full control effect
# Target sequence (P15428 whole entry, looked up): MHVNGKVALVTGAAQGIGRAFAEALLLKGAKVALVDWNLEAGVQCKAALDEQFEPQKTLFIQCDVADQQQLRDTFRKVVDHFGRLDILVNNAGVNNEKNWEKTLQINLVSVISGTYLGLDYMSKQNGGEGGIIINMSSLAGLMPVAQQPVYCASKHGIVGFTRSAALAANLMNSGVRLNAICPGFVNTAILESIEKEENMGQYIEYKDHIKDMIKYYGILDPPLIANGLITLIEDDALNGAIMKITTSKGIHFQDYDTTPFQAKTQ
#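 20 nM HPGD preincubated 15 min at room temperature with compound in 50 mM Tris-HCl pH 8, 0.01% Tween 20. Started with 1 mM NAD+ and 30 uM prostaglandin E2; NADH fluorescence (360/450 nm) read 5 times over 30-s intervals, last minus first.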
# KDM4E inh: qHTS Assay for Inhibitors of Human Jumonji Domain Containing 2E (JMJD2E) | actives 1.6% (n = 230,000) | JMJD2E catalytic domain, FDH-coupled NADH fluorescence (FDH is formaldehyde dehydrogenase) | Lysine-specific demethylase 4E (Homo sapiens), B2RXH2 | Potency, µM (highest dose often 57.1 µM), for the others: at the highest dose activity change, negative = inhibition, usual class: inhibitors;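 further: 0% = wells with enzyme and -100% = buffer wells without enzyme; nearly all actives have a fitted effect of over 50% in size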
# Target sequence (B2RXH2 1-337 limits assumed): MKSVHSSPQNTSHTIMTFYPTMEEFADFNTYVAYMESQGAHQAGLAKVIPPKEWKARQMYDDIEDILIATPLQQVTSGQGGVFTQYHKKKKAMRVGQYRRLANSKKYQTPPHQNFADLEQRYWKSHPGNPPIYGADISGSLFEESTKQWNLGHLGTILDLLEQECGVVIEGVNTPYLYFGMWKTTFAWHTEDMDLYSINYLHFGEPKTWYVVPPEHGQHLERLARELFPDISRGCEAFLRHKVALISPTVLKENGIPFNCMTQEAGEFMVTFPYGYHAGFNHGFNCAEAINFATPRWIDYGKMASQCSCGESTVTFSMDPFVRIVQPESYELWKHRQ
# ALDH1A1 inh: qHTS Assay for Inhibitors of Aldehyde Dehydrogenase 1 (ALDH1A1); Purified ALDH1A1, NADH fluorescence, propionaldehyde substrate; actives 7.3% (n = 220,000); Potency, µM (highest dose often 75.3 µM), inactives show at the highest dose activity, negative = inhibition, hits mostly inhibitors;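 further: plate controls were no enzyme wells and a reference inhibitor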
# LMNA splice mod: qHTS Assay for Modulators of Lamin A Splicing | HeLa LMNA splicing GFP/RFP minigene ratio, 48 h | Potency, µM (titrated, usually from 46.1 µM), inactives show at the highest dose ratio change, negative = inhibition, hits mostly inhibitors | actives 0.01% (n = 200,000) | AID 1487, 2009; active means well fitted inhibition curve with a large enough effect in the signal ratio, with a control signal flat, not every such curve was filed as active; inconclusive means small, poorly fitted or top-dose-only effect, or effect the other way, or a change in a side signal; the % refers to the signal ratio; further: on the % scale 0 is the no-effect control and ±100 the full control effect
#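 S3 HeLa stable clones carrying a lamin A-EGFP splicing minigene plus DsRed2 were seeded at 600 cells/well in Opti-MEM with 2% FBS, pin-dosed and incubated 48 h at 37°C. Acumen cytometry (488 nm) gave the GFP/RFP total-intensity ratio.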
# HTT ATP protect: qHTS Multiplex Assay to Identify Dual Action Probes in a Cell Model of Huntington: Cytoprotection (ATP) | PC12 HTT-Q103 induced, cytoprotection, ATP luminescence, 40 h | Potency, µM (titrated, usually from 56.4 µM), for inactives: cytoprotection (ATP increase), most hits filed as activators | actives 0.14% (n = 230,000) | AID 1471, 2008; active means well fitted curve in the direction sought with a large enough effect; inconclusive means small, poorly fitted or top-dose-only effect, or another doubt; inactive means no such curve, though single readings can be large; an effect the other way counts as inactive or inconclusive; further: % of control where 0% means no effect; nearly all actives have a fitted effect of over 45% in size
#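 Compounds added alongside 100 nM tebufenozide, which induces toxic Q103 huntingtin exon 1-GFP in stable PC12 cells; surviving cells quantified by luminescent ATP measurement. Medium: phenol red-free DMEM, 5% equine and 5% calf serum.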
# Starred values were filed as active, the others as inactive; ? = inconclusive; nt = not tested or not shown; [ ] = remark or other dose. Unless noted, the call rests on the fitted dose curve; in most records, active means well fitted inhibition curve with a large enough effect (not every such curve was filed as active); inconclusive means small, poorly fitted or top-dose-only effect, or another doubt; inactive means no such curve, though single readings can be large or run the other way. Potency means the concentration at half of the fitted maximal effect.
SMILES,HttQ103 aggreg,HPGD inh,KDM4E inh,ALDH1A1 inh,LMNA splice mod,HTT ATP protect
NC(=O)c1ccc(NC(=O)c2cccc3c2OCCCO3)cc1,-38%[9.22 µM],nt,3%,5%,nt,-11%[10 µM]
CCCCOc1ccc(C2NC(=O)NC(C)=C2C(C)=O)cc1OCC (configuration not stated),-1%,nt,-3%,6%,?,-4%
CCn1c2ccccc2c2cc(N)ccc21,?,?,?,?,1%,-23%[0.074 µM]
CC1(C)C(=O)C(c2ccccc2)=C2CN3C(=O)N(CCc4ccccc4)C(=O)C3(Cc3ccc(C(F)(F)F)cc3)C=C21 (configuration not stated),nt,-18%,-15%,-1%,nt,15%
CC1(CN2CCC(n3c(=O)[nH]c4ccccc43)CC2)OCc2ccccc2-n2cccc21 (configuration not stated),8%,-1%,nt,7%,nt,6%
CCOc1ccc(/C=N/N(C)c2ccccc2)cc1OC,0%[9.22 µM],-10%,-5%,7.9µM*,1%,-31%
O=C(/C=C/c1ccc([N+](=O)[O-])cc1)Nc1cccnc1,1%,-24%,-5%,8.9µM*,10%,-108%
O=c1cc(N2CCc3ccccc3C2)[nH]c(=O)n1-c1ccccc1Cl,-2%,-15%,?,6.3µM*,-9%,31%[10 µM]
Cc1ccc(S(=O)(=O)Oc2ccc(/C=C(/NC(=O)c3ccccc3)C(=O)Nc3ccccc3)cc2)cc1,21%,?,-5%,?,4%,-9%
COc1cc(C(C#N)N2CCC(c3ccccc3)=N2)ccc1O (configuration not stated),18%[9.22 µM],nt,-14%,nt,nt,28%[10 µM]
CCN(CC)c1ccc(/C=C(\C#N)C(=O)NCc2ccco2)cc1,11%,-14%,-1%,32µM*,-4%,5%[10 µM]
CNc1ncnc2c1ncn2[C@H]1C[C@H](OP(=O)(O)O)[C@H](COP(=O)(O)O)O1,nt,-3%,3%,-9%,nt,6%
O=C(CCCc1nc2ccccc2s1)NCc1ccc(F)cc1,?,25µM*,-3%,?,3%,18%[10 µM]
COc1ccccc1NCc1ccc([N+](=O)[O-])s1,0%,-10%,1%,14µM*,9%,nt
Cc1cc(C)c(S(C)(=O)=O)c(Oc2ccccc2C)n1,7%,28µM*,4%,10%,5%,-4%
Cc1csc2c(N3CCN(C(=O)c4ccc(C(C)(C)C)cc4)CC3)ncnc12,27%[9.22 µM],nt,-8%,16µM*,nt,18%[10 µM]
CNC1C(O)C2OC3OC(C)CC(=O)[C@@]3(O)O[C@H]2[C@H](NC)C1O (some centres not stated),nt,-2%,4%,2%,nt,nt
Cc1c(Cl)ccc2sc(N3CCN(C(=O)CCS(=O)(=O)c4ccc(F)cc4)CC3)nc12,nt,nt,nt,nt,-8%[46 µM],nt
Cc1c(C(=O)Nc2ccccc2)oc2c1C(=O)CC(C)(C)C2,10µM*,-22%,-5%,?,-4%,6%
Cc1nn(CC(=O)c2ccccc2)c(=O)c2nn(-c3ccccc3F)c(C)c12,10%,-3%,5%,?,?,nt
CSc1nc(C)c(C(=O)Nc2ccccc2)c(-c2ccco2)c1C#N,-22%[9.22 µM],nt,-15%,nt,nt,24%[10 µM]
COc1ccc(OC)c(/C=C/C(=O)N2CCCc3ccccc32)c1,-1%,nt,-1%,?,nt,-51%
CCc1nnc(NC(=O)C(CC)CC)s1,-16%[9.22 µM],nt,-2%,nt,nt,-2%[10 µM]
N#CC1=C(N)OC2=C(C(=O)CC(c3ccco3)C2)C1c1ccc(OCc2c(F)cccc2Cl)cc1 (configuration not stated),?,-22%,-19%,8.9µM*,14%,-16%
COc1ccc(-c2nc3c(c4c2C[C@H](c2ccccc2)OC4)CN(C(=O)N[C@@H](C)c2ccccc2)CC3)c(C)c1,nt,-13%,-3%[11.4 µM],3.5µM*,-3%[9.22 µM],9%[10 µM]
SMILES,HttQ103 aggreg,HPGD inh,KDM4E inh,ALDH1A1 inh,LMNA splice mod,HTT ATP protect
O=C(Nc1ccc(Cl)c(S(=O)(=O)N2CCOCC2)c1)c1ccccc1-c1ccc(C(F)(F)F)cc1,-28%,-23%,?,?,?,-8%[10 µM]
CC(C)CNC(=S)NC(=O)c1ccc(Cl)cc1Cl,-2%,nt,0%,22µM*,-16%,-10%[10 µM]
CC(NC(=O)CCSc1nc(-c2ccc3c(c2)OCO3)cc(C(F)(F)F)n1)c1ccccc1 (configuration not stated),-33%,?,?,?,0%,-38%
CCCCn1c(NC(=O)c2ccccc2Cl)c(C#N)c2nc3ccccc3nc21,10µM*,?,?,?,?,-62%
C=CCCCCCC,nt,-2%,nt,-4%,nt,5%
COc1ccccc1/C=C/C=N/n1c(-c2ccco2)n[nH]c1=S,-12%[9.22 µM],nt,-3%,?,nt,-10%[10 µM]
Nc1nc2ccc([N+](=O)[O-])cc2s1,nt,-14%,nt,?,nt,-10%
O=C(NCc1cccnc1)C(=O)Nc1ccc([N+](=O)[O-])cc1,11%,nt,-8%,-4%,nt,-1%[10 µM]
CC(=O)N1CC=CC1(CC(C)C)C(=O)NCc1ccc(C)o1 (configuration not stated),nt,-9%,2%,-7%,nt,-40%
c1cn(-c2ncnc3sc4c(c23)CCCC4)cn1,11µM*,-25%,?,?,0%,20%[10 µM]
COc1ccc(C2=NOC(CN3C(=O)c4ccccc4S3(=O)=O)C2)cc1 (configuration not stated),10%,25µM*,?,?,9%,-57%
O=C(O)C1CCCN1S(=O)(=O)c1ccc(Br)s1 (configuration not stated) (tested in a mixture with another compound),7%,-5%,-9%,-9%,-14%,-32%[10 µM]
COc1ccccc1CNC(=O)CCS(=O)(=O)c1cccc2nonc12,-3%[9.22 µM],-14%,2%,18µM*,-7%,-7%
CCOC(=O)N1CCN(C(=O)c2ccccc2CCc2ccccc2)CC1,5%,-6%,-3%,6.3µM*,14%,12%
C=C(C)C(=O)Nc1cccc(C2=NOC3(C2)C[C@@H](C(N)=O)N(C(=O)/C=C/C=C/C)C3)c1 (some centres not stated),43%[9.22 µM],nt,-14%,nt,nt,17%[10 µM]
C=C/C(C)=C/[C@@]1(C)SC(=O)C(C)=C1O,nt,-13%,7%,1%,-20%,nt
COc1ccc(N2CCN(C(=O)c3ccc(NS(=O)(=O)c4cccc(F)c4)cc3)CC2)cc1,?,-14%,-10%,?,?,-3%[0.074 µM]
